This is a sample that favours compounds with a hit; in the whole collection about 21% have one here.
Shiga inhibitor: inhibitors of Shiga toxin in Vero cells. Vero cells, Shiga toxin protein synthesis inhibition reporter. inhibition, % at 38.7 µM. hit rate 9.2% among 290,000; in the data active = inhibition mostly above about 28%, no sharp cut-off; inactive = mostly below about 43%; also: 0% is about no effect
Pf growth 96h: P. falciparum growth inhibition at 96 hour, primary screen for plastid delayed-death inhibitors; P. falciparum luciferase reporter growth, 96 h; Potency, µM (series often up to 28.7 µM), for the others: top-dose activity change, negative = inhibition, usual class: inhibitors; AID 504834; hit rate 6.9% among 320,000; also: potency is read from the fitted curve at half-maximal effect; % is scaled to controls: 0 for no effect and ±100 for the full control effect
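Two parasite generations (96 h, 37 C, 5% CO2) of compound exposure in infected erythrocytes (0.05% parasitemia, 2% hematocrit). Luciferase-reporter P. falciparum; decreased luminescence indicates inhibited growth, aimed at apicoplast-acting delayed death.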
NS1 inh: influenza NS1 inhibition; Potency, µM (titrated, usually from 46.1 µM), without a hit: at the top dose activity, positive = more growth; hit rate 0.4% among 270,000; AID 2326; calls by dose curve; also: potency is read from the fitted curve at half-maximal effect; actives are rising curves; nearly all actives have a fitted effect of over 50% in size
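OD600 was taken as the measure of yeast growth restored by compound in an NS1-expressing S. cerevisiae strain. Cells had been washed out of glucose medium and diluted 1:100 into galactose -URA medium, pH 6.0.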
CHX counter: counter-screen for Shiga toxin inhibitors: cycloheximide protein synthesis inhibition | cell reporter, cycloheximide protein synthesis inhibition counterscreen | max response, % | hit rate 12% among 300,000 | AID 2314; in the data active = max response mostly above about 13%, no sharp cut-off; inactive = mostly below about 14%; also: read at 38.3 µM for the half of the compounds with a filed dose; 0% is about no effect
Pf growth 48h: inhibits P. falciparum growth in the first generation, 48 h; P. falciparum luciferase growth in erythrocytes, 48 h; Potency, µM (doses to about 28.7 µM), inactives show at the highest dose activity change, negative = inhibition, hits mostly inhibitors; hit rate 5.9% among 310,000; AID 504832; also: potency is read from the fitted curve at half-maximal effect; % is scaled to controls: 0 for no effect and ±100 for the full control effect
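Growth was read as firefly luciferase luminescence after a 48 h, 37 C, 5% CO2 exposure of compounds to reporter-bearing P. falciparum cultures (0.1% parasitemia, 2% hematocrit final) in Albumax-supplemented RPMI 1640.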
Numbers without * were called inactive; ? = inconclusive; . = no result shown; [ ] = remark or other dose. Unless noted, calls follow the shape of the dose curve; as a rule, active = well fitted inhibition curve with a large enough effect; inconclusive = small, poorly fitted or top-dose-only effect, or another doubt; inactive = no such curve, though single readings can be large or run the other way.

SMILES	Shiga inhibitor	Pf growth 96h	NS1 inh	CHX counter	Pf growth 48h
CC1(C)C2CC=C(/C=N/NC(=O)c3ccc(O)cc3)C1C2 (configuration not stated)	68	-15%	2%	15*	-5%
COc1ccc(OC(C)C(=O)Nc2ccc([N+](=O)[O-])cc2)cc1 (configuration not stated)	-8	15µM*	-2%	-2	?
O=C(N/N=C/c1cccs1)c1ccc2nc[nH]c2c1	49	16%	.	20	81%
O=C1N=NC(=O)N1c1ccccc1	-2	32%	13%	4	16%
Cc1c(Cl)c(S(N)(=O)=O)cc(S(N)(=O)=O)c1NC(=O)c1ccc(Cl)cc1	.	.	-3%	.	.
Cc1ccc(NC(=O)c2ccc3ncsc3c2)cc1S(=O)(=O)N(C)C	146*	245%	2%	70*	121%
Cc1csc(NC(=O)C2COc3ccccc3O2)n1 (configuration not stated)	22	.	14%	13*	50%
O=[N+]([O-])c1ccccc1-c1cc(-c2ccccc2O)n[nH]1	69*	100%	-50%	75*	209%
CCOc1ccc(NC(=S)Nc2cc(OC)c(Cl)cc2OC)cc1	-1	?	25%	2	8%
c1ccc2c(c1)oc1c(N3CCN(Cc4ccc5c(c4)OCO5)CC3)ncnc12	98*	.	-56%	36*	?
COc1ccc(C2(O)CCN(C(=O)c3ccc4c(c3)OCO4)CC2)cc1	-19	?	-44%	-1	-5%
CCOc1ccc(N(C)C(=O)CCc2nnc3ccc(N4CCC5(CC4)OCCO5)nn23)cc1	-6	2%	-4%	7	-10%
N#Cc1c(N2CCN(c3ccc(F)cc3)CC2)nc(N)c2c(N)nc3c(c12)CC(=O)N3C1CC1	12	2.6µM*	.	8	0.93µM*
O=c1c2ccccc2nnn1COc1cccc2ccccc12	143*	183%	.	45*	341%
CCOC(=O)C1CCN(C(=O)c2cc3cc(Cl)ccc3[nH]2)CC1	49*	?	2%	23*	?
O=C(Nc1cccc(C(=O)Nc2cccc(Br)c2)c1)c1ccccc1	20	?	-1%	12	?
CN(CC(=O)Nc1ccccc1Cl)C(=O)CSc1nnc(-c2ccco2)o1	1	?	.	6	-13%
O=C(Nc1ccccc1)c1ccccc1Oc1ccc(C(F)(F)F)cc1[N+](=O)[O-]	-13	17%	-31%	0	-14%
O=c1cc(-c2ccc(F)cc2F)[nH]c2ccccc12	-8	0%	?	-1	11%
CN(C)C(=O)CN1C(=O)NC(c2ccccc2)(c2ccccc2)C1=O	-11	18%	-13%	-4	25%
O=C(Cc1ccccc1[N+](=O)[O-])N1CCN(c2ccccc2F)CC1	14	30%	-6%	12*	42%
Cc1cc2oc(C(=O)N3CCN(CCc4ccccn4)CC3)c(C)c2cc1C	-7	3%	-16%	-2	7%
O=C(O)c1cccc([N+](=O)[O-])c1C(=O)Nc1ccc2ccccc2c1	22	8%	7%	20*	30%
CCCn1c(N)c(N(CCOC)C(=O)CSCC(=O)Nc2ccc(OC)cc2)c(=O)[nH]c1=O	.	-34%	.	.	2%
O=C(Nc1ccnn1C1CCN(Cc2cc(Cl)ccc2O)CC1)C1CC1	-4	?	9%	-1	?
SMILES	Shiga inhibitor	Pf growth 96h	NS1 inh	CHX counter	Pf growth 48h
CC1CCc2nc(NC(=O)c3ccc(S(=O)(=O)N4CCCc5ccccc54)cc3)sc2C1 (configuration not stated)	-4	?	0%	-4	?
CC1CCN(C(=O)C2CCC(CNS(=O)(=O)c3cccc4cccnc34)CC2)CC1 (configuration not stated)	-8	9.3µM*	-1%	-2	.
O=C(N/N=C/c1ccco1)c1cc(-c2ccc3ccccc3c2)n[nH]1	23	9%	-9%	18*	.
Cn1c(C(O)c2ccccc2)nc(Cl)c1Cl (configuration not stated)	-3	-21%	8%	-2	-8%
COCCOC(=O)C1=C(N)Oc2c(oc(CO)cc2=O)C1c1c(F)cccc1Cl (configuration not stated)	-8	4.7µM*	9%	-7	.
CC/C(=N\NC(=O)c1ccc(N(C)C)cc1)c1ccccc1	33*	57%	8%	13	12%
Cc1ccc(C(=O)O/N=C(\N)c2ccccn2)c(C)c1	-22	33%	-58%	-7	?
CNC(=O)c1ccsc1NC(=O)CCS(=O)(=O)c1ccccc1	16	?	.	15	?
CCn1c(=O)c2cc(C(=O)N(C)c3cc(C)ccc3OC)sc2c2ccccc21	-5	?	4%	-1	13µM*
CNS(=O)(=O)c1cnccc1N1CCN(c2cccc(Cl)c2)CC1	-17	?	3%	-2	?
O=C1c2ccc3c4c(ccc(c24)C(=O)N1c1cccc(O)c1)CC3	-9	31%	.	2	12%
CC(=O)c1cccc(NC(=O)c2ccc(CN3CCc4ccccc4C3)cc2)c1	29	?	2%	13*	15µM*
CCOc1ccc(/C=C2\SC(=O)N(CCNC(=O)C3COc4ccccc4O3)C2=O)cc1OC (configuration not stated)	17	-99%	8%	19*	?
CC1CCN(S(=O)(=O)c2cc(C(=O)NC3(C)CCS(=O)(=O)C3)ccc2Br)CC1 (configuration not stated)	.	9.3µM*	.	.	?
COc1ccc(N2CCN(C(=S)Nc3ccc(F)cc3)CC2)cc1	.	15µM*	1%	-3	29%
NC(=O)C(=O)NN=C1CCC(c2ccccc2)CC1 (configuration not stated)	15	-6%	4%	9	-14%
CNC(=O)c1ccsc1NC(=O)c1ccc(S(=O)(=O)N2CCCc3ccccc32)cc1	-1	9.3µM*	?	3	12µM*
Cn1nc(C(C)(C)C)c([N+](=O)[O-])c1C(=O)Nc1cccc2ccccc12	-4	12µM*	-6%	-2	12µM*
Cc1ccc(N(C(=O)CCC(=O)Nc2cc(C)on2)C(C(=O)NC2CCCC2)c2ccccc2)cc1 (configuration not stated)	-10	2%	-6%	7	12µM*
Cc1cc(N/N=C/c2ccc(N(C)C)cc2)c2ccccc2n1	17	44%	-79%	9	24%
FC(F)Sc1ccc(Nc2ncnc3nc[nH]c23)cc1	11*	0%	6%	36*	66%
c1ccc(C2C3=C(Nc4ncnn42)c2ccccc2CCC3)cc1 (configuration not stated)	-8	5.2µM*	-17%	-1	-7%

Screens (PubChem BioAssay)
